Sampled rows, rich in hits. Any-hit rate of the full collection: about 1.2%.
VLA-4 inh = inhibition in a human VLA-4 binding assay | P13612 | VLA-4 expressing cells, ligand binding flow cytometry | inhibition, % (about 7 µM as worked out from the volumes in the protocol) | 0.2% of 330,000 active | AID 2557; in the data active = inhibition above about 50%
Target sequence (P13612 whole entry, looked up): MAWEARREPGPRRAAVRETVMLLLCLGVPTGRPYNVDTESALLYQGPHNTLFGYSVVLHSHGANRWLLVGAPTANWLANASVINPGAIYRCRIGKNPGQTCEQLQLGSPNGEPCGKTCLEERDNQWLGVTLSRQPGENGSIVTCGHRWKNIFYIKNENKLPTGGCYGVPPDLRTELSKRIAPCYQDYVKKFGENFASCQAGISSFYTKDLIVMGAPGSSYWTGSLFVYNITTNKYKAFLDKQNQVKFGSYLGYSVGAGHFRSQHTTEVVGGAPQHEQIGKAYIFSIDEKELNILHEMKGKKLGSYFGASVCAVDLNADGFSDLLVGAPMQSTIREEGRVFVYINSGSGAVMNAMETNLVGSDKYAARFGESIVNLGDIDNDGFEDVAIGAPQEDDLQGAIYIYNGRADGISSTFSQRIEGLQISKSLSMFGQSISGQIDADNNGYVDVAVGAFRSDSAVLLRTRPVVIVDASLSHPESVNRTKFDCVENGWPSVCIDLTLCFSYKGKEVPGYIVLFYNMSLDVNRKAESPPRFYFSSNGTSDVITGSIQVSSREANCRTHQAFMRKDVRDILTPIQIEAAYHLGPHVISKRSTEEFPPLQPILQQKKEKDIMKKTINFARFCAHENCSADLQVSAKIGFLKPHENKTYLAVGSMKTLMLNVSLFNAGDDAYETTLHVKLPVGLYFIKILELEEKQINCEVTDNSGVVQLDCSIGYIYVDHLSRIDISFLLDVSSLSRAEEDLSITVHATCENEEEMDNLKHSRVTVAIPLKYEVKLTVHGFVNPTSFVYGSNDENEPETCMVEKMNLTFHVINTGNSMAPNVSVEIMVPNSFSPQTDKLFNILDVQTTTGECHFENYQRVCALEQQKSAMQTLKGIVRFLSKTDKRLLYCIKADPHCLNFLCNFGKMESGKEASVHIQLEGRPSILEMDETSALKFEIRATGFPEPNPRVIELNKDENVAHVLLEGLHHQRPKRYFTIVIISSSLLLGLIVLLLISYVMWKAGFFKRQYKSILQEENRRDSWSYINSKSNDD
Yeast superoxide = yeast age-related superoxide inhibition as caloric restriction mimetic; S. cerevisiae aged cells, superoxide DHE fluorescence; stronger effect = lower value; 0.18% of 330,000 active; AID 2690; superoxide response (% of plate mean), % at 10 µM;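 active = superoxide response under a set limit, about three screen SD below normal, cut at about 65% in these data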;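 also: yeast aged for seven days with compound at 30 °C before DHE staining; 100% = average MFI of all compound-treated wells on the plate with controls excluded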
Platelet DG rel = platelet dense granule release activity; human platelet-rich plasma, SFLLRN dense granule ATP release, luminescence; inhibition, %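 (compounds screened at 7.5 µM in platelet-rich plasma)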; 0.22% of 300,000 active;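 active = mean replicate score, as percent of positive control, at or above 50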
SKN-1 inh = C. elegans SKN-1 inhibition; C. elegans VP596 Pgst-4::GFP/RFP ratio, acrylamide-induced, 24 h; inhibition, % at 21.8 µM; 0.49% of 360,000 active;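 active = interference check ratio from 0.5 to 1.5 plus GFP to RFP signal ratio inhibition reaching or exceeding a fixed threshold, cut at about 30% in these data, passing the limit was not always enough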
ABCB6 inh 2 = human ABCB6 transporter inhibition | 0.19% of 360,000 active | fluorescence ratio to DMSO, % at 10 µM | K562-ABCB6 porphyrin accumulation, flow cytometry, 1 h; stronger effect = lower value | Q9NP58 | AID 602162;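 active = fluorescence ratio to DMSO below 75%, the collection mean minus 3 SD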;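 also: signal is porphyrin accumulated inside mitochondria; 100% equals median channel fluorescence of DMSO control wells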
VLA-4 allo CP = human VLA-4 allosteric modulation in cherry picked compounds | shares compounds with VLA-4 inh | inhibition, % at 6.7 µM | U937 cells, HUTS-21 LIBS mAb binding, flow cytometry; LDV ligand present at threefold Kd | AID 2813 | 2% of 1,300 active; in the data active = inhibition above about 40%;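 also: 0% = ligand without compound and 100% = no ligand background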
Numbers without * were called inactive; . = no result given.

SMILES	VLA-4 inh	Yeast superoxide	Platelet DG rel	SKN-1 inh	ABCB6 inh 2	VLA-4 allo CP
O=C(NCCc1ccccc1)C(=O)NCC1OCCCN1S(=O)(=O)c1cc(F)ccc1F (stereo unspecified)	1	97	0	13	108	.
CC(C)=N/N=C(/c1ccc([N+](=O)[O-])cc1)C12CN3CN(CN(C3)C1)C2	41	123	0	1	97	-7
CCC(=O)Nc1ccc2ccccc2c1	45	98	-3	-2	91	4
O=C(CSc1nnc(Cc2cc(=O)[nH]c(=O)[nH]2)n1-c1ccc(F)cc1)N1CCCCC1	18	98	-12	1	102	2
CN(CC(=O)Nc1ccc(N2CCOCC2)cc1)C(=O)CCNC(=O)c1ccc(Br)cc1	50*	118	-3	-4	98	-4
N#CCc1ccc(NC(=O)Cn2c(=O)oc3ccccc32)cc1	14	99	2	-18	100	-15
O=C1C2CCCCN2C(=O)N1CCN1CCN(c2ccc([N+](=O)[O-])cc2)CC1 (stereo unspecified)	93*	103	-5	13	103	3
CCOC(=O)c1c(-c2ccccc2)csc1NC(=O)CCN1C(=O)c2ccccc2C1=O	43	96	18	6	102	9
NC(=O)NS(=O)(=O)Oc1ccccc1	50*	103	0	1	94	-15
O=C1Nc2ccc(F)cc2C12OCCO2	51*	103	0	-7	87	0
COC(=O)C[C@H]1C[C@H]2c3cc(NC(=O)C4CCC4)ccc3O[C@H]2[C@H](CO)O1	.	.	.	14	99	.
CCOC(=O)[C@]12CCCC=C1N(CCC1=CCCCC1)C(=O)[C@H](CC(=O)N1CCC(c3ccccc3)CC1)C2	.	.	.	20	.	.
CC(NC(=O)/C(C#N)=C/c1ccc(Cl)c([N+](=O)[O-])c1)c1ccccc1 (stereo unspecified)	61*	99	11	.	.	63*
Cc1ccc(-c2nc(Nc3cccc(O)c3)c3ccccc3n2)cc1	-9	101	-2	10	92	.
O=C1c2c(O)cc(O)cc2O[C@H](c2ccc(O)cc2)[C@H]1O	50*	91	1	3	102	6
Nc1cc(N)cc(C(=O)c2ccccc2)c1	.	.	.	9	96	.
CC1CCN(c2nc3ccc(C(=O)NCCCN4CCCCC4C)cc3s2)CC1 (stereo unspecified)	1	116	-2	6	104	3
COc1ccc(CN2CCN(CC(O)Cn3c4ccccc4c4ccccc43)CC2)cc1 (stereo unspecified)	-2	110	0	10	101	.
O=C(c1cc(-c2cccnc2)nc2ccc(Br)cc12)N1CCN(c2ncccn2)CC1	1	90	3	7	100	-3
CN1CC(=O)N(CC(=O)Nc2ccc(Br)cc2F)C1=O	70*	105	-3	-5	100	-2
COc1ccc(S(=O)(=O)CCC(=O)Nc2c(C)n(C)n(-c3ccccc3)c2=O)cc1	23	94	.	-24	103	-10
O=C(c1ccccc1)N1CCN(C(=O)c2ccc([N+](=O)[O-])cc2)CC1	42	96	3	-2	102	-2
Cc1ccccc1-c1cc2nc(NCc3ccc4occc4c3)n(C)c(=O)c2s1	.	.	.	10	96	.
O=C(c1ccco1)N1CCN(C(=O)c2cc(-c3ccccn3)nc3ccccc23)CC1	-9	97	6	-10	100	-5
COC(=O)CN1C(=O)CSc2ccc(S(=O)(=O)N3CCC(C)CC3)cc21	.	.	.	-5	95	.
SMILES	VLA-4 inh	Yeast superoxide	Platelet DG rel	SKN-1 inh	ABCB6 inh 2	VLA-4 allo CP
CCOc1ccc(CN2CCN(CC(O)Cn3c4ccccc4c4ccccc43)CC2)cc1 (stereo unspecified)	51*	80	-5	1	97	10
O=C(O)Cc1ccc(NS(=O)(=O)c2ccccc2Cl)cc1	7	107	0	-5	96	0
Cc1cc(OC(=O)c2cc(F)c(F)cc2Cl)nc(C)n1	63*	98	3	11	90	14
COc1ccccc1Cc1c(C(C)(C)C)nc2c3ccccc3ccn12	.	.	.	-1	102	.
CSc1ncccc1C(=O)OCC(=O)Nc1ccc(S(=O)(=O)N2CCCC2)cc1	43	105	8	3	95	7
Nc1ccc(NS(=O)(=O)c2ccccc2)cc1	-7	102	5	-4	107	11
COc1ccc(CNC(=O)CNS(=O)(=O)c2cccc(C#N)c2)cc1OC	-8	105	-4	-10	90	3
COC(=O)CSc1nc2cc3c(cc2cc1C#N)OCO3	0	106	13	26	101	.

Compound activity (PubChem BioAssay)
